PI5P4Ka inh = blocks human PI5P4K alpha kinase activity. 330,000 compounds, 1.2% hits. PI5P4Kalpha enzyme, ADP-Glo luminescence, 60 min; hits give low values. max response, %. P48426; active = max response of -50% or lower; inconclusive = between -30% and -50%; inactive = -30% or higher; also: value at the top dose of about 77 µM; % is scaled to controls: 0 for no effect and ±100 for the full control effect
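Enzyme plus substrate dispensed, test compounds pinned in, then ATP (5 microM final) added. After 60 min at RT, ADP-Glo reagent 1 for 45 min and reagent 2 for 30 min preceded luminescence imaging.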
POLK inh = DNA polymerase kappa (human) inhibition | Q9UBT6 | purified Pol kappa, fluorescent DNA synthesis assay, 10 min | Potency, µM (series often up to 107 µM), without a hit: top-dose activity, negative = inhibition, hits mostly inhibitors | 400,000 compounds, 0.53% hits | AID 588579; also: potency is read from the fitted curve at half-maximal effect; % is scaled to controls: 0 for no effect and ±100 for the full control effect
Target sequence (Q9UBT6 whole entry, looked up): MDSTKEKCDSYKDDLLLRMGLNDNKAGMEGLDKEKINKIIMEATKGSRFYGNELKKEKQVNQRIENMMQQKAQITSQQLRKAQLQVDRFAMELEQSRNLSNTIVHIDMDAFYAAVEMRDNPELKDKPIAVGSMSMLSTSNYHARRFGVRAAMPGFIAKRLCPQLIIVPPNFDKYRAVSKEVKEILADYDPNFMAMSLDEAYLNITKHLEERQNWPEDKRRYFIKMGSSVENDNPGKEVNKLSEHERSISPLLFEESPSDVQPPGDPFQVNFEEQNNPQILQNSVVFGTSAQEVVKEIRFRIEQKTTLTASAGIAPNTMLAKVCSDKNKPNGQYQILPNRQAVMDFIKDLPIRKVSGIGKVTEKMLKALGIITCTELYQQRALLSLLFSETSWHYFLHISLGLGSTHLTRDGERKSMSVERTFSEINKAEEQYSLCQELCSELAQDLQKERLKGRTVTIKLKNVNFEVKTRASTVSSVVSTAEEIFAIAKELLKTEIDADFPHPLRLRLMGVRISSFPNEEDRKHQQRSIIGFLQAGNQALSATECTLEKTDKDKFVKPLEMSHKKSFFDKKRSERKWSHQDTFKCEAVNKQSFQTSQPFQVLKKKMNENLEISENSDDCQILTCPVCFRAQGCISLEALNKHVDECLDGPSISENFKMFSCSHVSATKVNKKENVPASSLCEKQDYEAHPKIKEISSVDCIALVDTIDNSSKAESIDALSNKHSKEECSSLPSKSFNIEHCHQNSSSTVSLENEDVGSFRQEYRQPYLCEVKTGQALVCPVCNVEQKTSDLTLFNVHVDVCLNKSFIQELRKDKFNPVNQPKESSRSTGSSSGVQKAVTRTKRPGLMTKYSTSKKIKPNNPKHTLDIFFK
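Here, compound and 10 nM enzyme are combined for 15 min at room temperature; adding 50 nM substrate (final) starts DNA synthesis, tracked by fluorescence at 0 and 10 min against buffer-only wells.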
FEN1 inhibitor = human FEN1 inhibition; P39748; Recombinant FEN1 flap cleavage, fluorescence, 15 min; Potency, µM (doses to about 114 µM), for the others: top-dose activity change, negative = inhibition, hits mostly inhibitors; 390,000 compounds, 0.35% hits; AID 588795; also: potency is read from the fitted curve at half-maximal effect; % is scaled to controls: 0 for no effect and ±100 for the full control effect; nearly all actives have a fitted effect of over 65% in size
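Quantitative HTS format: each compound was titrated, incubated with 10 nM nuclease for 15 min at room temperature, then challenged with flap substrate at 50 nM final. Signal change over 15 min gave concentration–effect curves.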
POLB inh = blocks human DNA polymerase beta activity; Pol beta primer extension/strand displacement, fluorescence kinetic; 340,000 compounds, 1.3% hits; Potency, µM (highest dose often 114 µM), for inactives: top-dose activity change, negative = inhibition, actives largely listed as inhibitors; P06746; also: potency is read from the fitted curve at half-maximal effect; % is scaled to controls: 0 for no effect and ±100 for the full control effect
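Reaction started by 50 nM substrate onto compound-treated Pol beta (10 nM, 15 min preincubation, room temperature); plates read at 0 min and 10 min. Normalized concentration-effect data fitted by four-parameter Hill equation.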
Pol iota inh = DNA polymerase iota (human) inhibition. Pol iota fluorescent replication assay, 10 min. 390,000 compounds, 1% hits. Q9UNA4. Potency, µM (series often up to 115 µM), inactives show top-dose activity, negative = inhibition, hits mostly inhibitors; also: potency is read from the fitted curve at half-maximal effect
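Fluorescent replication assay read twice, at 0 min and 10 min after adding 50 nM (final) substrate. Enzyme (10 nM) and compounds were first incubated 15 min at room temperature; enzyme-free buffer wells were negative controls.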
POLH inh = blocks human DNA polymerase eta activity | Q9Y253 | 390,000 compounds, 1.2% hits | Potency, µM (titrated, usually from 114 µM), without a hit: at the top dose activity change, negative = inhibition, usual class: inhibitors | recombinant Pol eta, fluorescent DNA replication assay | AID 588591; also: potency is read from the fitted curve at half-maximal effect; % is scaled to controls: 0 for no effect and ±100 for the full control effect
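Pol eta (10 nM) was preincubated with compounds for 15 min at room temperature, after which fluorescent replication substrate (50 nM final) was added to start the reaction. Fluorescence was read kinetically at 0 and 10 min.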
ADP-Glo interf = counter-screen for PI5P4K inhibitors: ADP-Glo detection interference, no enzyme; shares compounds with PI5P4Ka inh; ADP-Glo detection counter-screen, luciferase luminescence, no enzyme; Potency, µM (highest dose often 76.9 µM), without a hit: at the top dose activity change, negative = inhibition, usual class: inhibitors; 1,100 tested, under 10 active
Numbers without * were called inactive; u = inconclusive; x = no result given; [ ] = dose if it differs, or a comment. Most compounds without a hit are left out; they make up all but 2.8% or so of the library. Unless noted, calls follow the shape of the dose curve; as a rule, active = well fitted curve in the direction sought with a large enough effect; inconclusive = small, poorly fitted or top-dose-only effect, or another doubt; inactive = no such curve, though single readings can be large; an effect the other way counts as inactive or inconclusive.

SMILES	PI5P4Ka inh	POLK inh	FEN1 inhibitor	POLB inh	Pol iota inh	POLH inh	ADP-Glo interf
Cc1nnc(N/N=C/c2ccc(-c3ccc(Br)cc3)o2)n1N	-10	-18%	-24%	u	u	-15%	x
COc1ccc(C(=O)CCC(C)(C)[N+](=O)[O-])cc1	7	-11%	8%	0%	109%	-18%	x
CCOC(=O)c1cccc(NC(=O)c2cc3c(=O)n(C)c4ccccc4c3n2C)c1	x	-3%	3%	11%	19%	-17%	x
O=C(OCc1ccccc1)N1CCC2CC1c1cc(/C=C/CCCSc3ncccn3)ccc12 (stereo unspecified)	-5	x	x	x	x	-7%	x
COc1ccccc1NC(=O)C(=O)NCC(c1ccc2c(c1)OCO2)N1CCOCC1 (stereo unspecified)	x	-7%[60.1 µM]	-6%	14%	19%	-14%	x
O=C(N/N=C/c1c(-c2ccccc2)[nH]c2ccccc12)c1cccnc1	-12	-23%	u	u	-26%	-13%	x
CCn1c(SCC(=O)Nc2ccc(F)cc2)nnc1C1CC1	1	-14%	9%	7%	8%	2%	x
O=S(=O)(c1ccc2[nH]c3c(c2c1)CCCCC3)N1CCN(c2ccccc2)CC1	x	1%	-4%	25%	-12%	-6%	x
Cc1ccccc1C(=O)NN1C(=O)CSC1=S	3	-4%	-5%	-1%	-13%	-5%	x
Nn1c(SCC(=O)NC(=O)NCc2ccco2)nnc1-c1ccc(OC(F)F)cc1	-67*	u	-8%	u	u	8.9µM*	-6%
O=C(CSc1nc(-c2ccccc2)cc(=O)[nH]1)N1CCc2ccccc21	-50*	-7%	-7%	u	u	2%	-5%
Cc1c(C(=O)N2CCN(C(=O)c3ccccc3)CC2)oc2ccc(F)cc12	-54*	-23%	-12%	x	-4%	u	3%
Cc1cccc(CNc2ncnc3ccc(-c4ccc5c(c4)OCO5)cc23)c1	x	u	u	x	-12%	-8%	x
COc1ccccc1OCC(=O)Nc1ccc2c(c1)OCO2	-50*	-25%	-18%	50µM*	u	u	0%
O=C(O)c1ccc(-c2nnn(Cc3cccc(C(F)(F)F)c3)n2)cc1	-52*	5%	22%	1%	-12%	-1%	-3%
CCOc1ccc(C(=O)c2cc3ccc(O)cc3oc2=O)cc1	-67*	-6%	-5%	96%	15%	-16%	0%
Cc1ccc(NC(=O)N2CCC(NC(=O)c3cccc(C)c3)CC2)cc1	-78*	-25%	11%	-13%	u	13%	-5%
CC1=NN(c2nc(-c3ccc(Cl)cc3)cs2)C(=O)C1	-67*	50µM*	u	35µM*	u	45µM*	-8%
Cc1cccc(C2Nc3ccccc3C(=O)N2c2ccc(F)cc2)n1 (stereo unspecified)	1	-3%	5%	9%	173%	-7%	2%
CC(C)(C)c1nc2ccccc2c2nnc(SCC(=O)Nc3nccs3)n12	x	-5%	-8%	14%	22%	-2%	x
CCCn1c(SCC(=O)NC(=O)NCc2ccccc2)n[nH]c1=O	-4	18%	4%	x	29%	-13%	x
CC(Oc1ccc2ccccc2c1)C(=O)NNC(=O)Nc1ccccc1F (stereo unspecified)	1	-18%	-9%	u	15%	-3%	x
C=CCn1c(C)cc(C2=NNC(=NCc3ccccc3)SC2)c1C	-17	-3%	1%	30%	131%	-23%	x
NS(=O)(=O)c1ccc2c(c1)C1C=CCC1C(C1CC=CCC1)N2 (stereo unspecified)	-80*	-5%	-5%	4%	u	u	-13%
COCCn1c(NC(=S)NC(=O)C23CC4CC(CC(C4)C2)C3)cc(=O)[nH]c1=O	u	2%	8%	17%	29%	-28%	x
SMILES	PI5P4Ka inh	POLK inh	FEN1 inhibitor	POLB inh	Pol iota inh	POLH inh	ADP-Glo interf
O=C(COc1ccc2ccccc2c1)Nc1cccc(C(=O)Nc2ccccc2C(=O)O)c1	-74*	-7%	-17%	10%	-6%	28µM*	1%
CN(c1ccc(-c2csc(NC(=O)CCCc3nc4ccccc4c(=O)[nH]3)n2)cc1)S(C)(=O)=O	-56*	x	x	x	x	-9%	-9%
CC1Cc2ccccc2N1C(=O)COC(=O)CCc1nc2ccccc2c(=O)[nH]1 (stereo unspecified)	-51*	-7%	-1%	u	9%	-8%	-3%
c1csc(CNc2nc(NCC3CCCCC3)c3sccc3n2)c1	x	x	x	x	x	x	2%
CC(=O)NC(CC(=O)NNC(=O)c1cc2ccccc2cc1O)c1ccccc1 (stereo unspecified)	2	-7%	7%	2%	27%	1%	x
O=C(NCCCCc1ccccc1)c1cccc(NC(=O)C2CC2)c1	-53*	2%	u	x	-21%	-7%	-1%
CN(C)CC1CCC/C(=C\c2ccc(OC(=O)/C=C/c3ccccc3)cc2)C1=O (stereo unspecified)	-10	-5%	12%	x	-1%	u	x
Cc1c(Cl)c([N+](=O)[O-])nn1CC(=O)N1CCN(Cc2ccccc2)CC1	0	-5%	1%	1%	26%	-9%	x
CCC(Nc1ccc(-c2nc(-c3ccco3)no2)cc1[N+](=O)[O-])c1ccccc1 (stereo unspecified)	x	-28%	-2%	-23%	9%	-10%	x
Cc1cc2nc(/N=C(\N)NC(=O)C(C)C)nc(C)c2cc1C	1	2%	-5%	-22%	-5%[58.9 µM]	-14%	x
O=[N+]([O-])c1cc(-c2ccc(/C=N/n3cnnc3)o2)ccc1Cl	2	-27%	5%	-1%	-24%	-5%	x
CCn1c(SCC(=O)NC(=O)NCc2ccco2)nc2sc(C)c(C)c2c1=O	-51*	u	3%	20µM*	28µM*	u	1%
Cc1ccc(C)c(C2=NNC(=NCc3ccccc3)SC2)c1	-65*	-3%	-12%	-20%	71%	-12%	-3%
O=C(COc1ccc(Br)cc1)Nc1ccc(C(=O)Nc2ccccc2C(=O)O)cc1	-58*	-3%	-13%	2%	70%	u	4%
CCCCCCCCN1C(=O)[C@H](CC(=O)NCc2ccc(C)o2)C[C@@]2(C(=O)OC)CC(C)(C)CC=C12	-51*	x	x	x	x	x	-1%
Cc1ccc(S(=O)(=O)N/N=C\c2ccc([N+](=O)[O-])o2)cc1	x	-15%	u	-3%	u	11%	x
COc1ccc(C2=NCCn3nc4cc(OC)ccc4c32)cc1	-82*	-11%	-3%	x	18%	-1%	4%

Assay outcomes as filed in PubChem BioAssay.
